Over roughly 18,000 sequences, “log2 normalized intensity” has its median near 0.36; the highest 2% begin near 7.3. Shown is part of a subset that was picked to be rich in the highest values.

This assay concerns the target T1, HNF4alpha8 (COS-7 nuclear extract) (Homo sapiens, UniProt P41235-5 1-452).
T1 sequence: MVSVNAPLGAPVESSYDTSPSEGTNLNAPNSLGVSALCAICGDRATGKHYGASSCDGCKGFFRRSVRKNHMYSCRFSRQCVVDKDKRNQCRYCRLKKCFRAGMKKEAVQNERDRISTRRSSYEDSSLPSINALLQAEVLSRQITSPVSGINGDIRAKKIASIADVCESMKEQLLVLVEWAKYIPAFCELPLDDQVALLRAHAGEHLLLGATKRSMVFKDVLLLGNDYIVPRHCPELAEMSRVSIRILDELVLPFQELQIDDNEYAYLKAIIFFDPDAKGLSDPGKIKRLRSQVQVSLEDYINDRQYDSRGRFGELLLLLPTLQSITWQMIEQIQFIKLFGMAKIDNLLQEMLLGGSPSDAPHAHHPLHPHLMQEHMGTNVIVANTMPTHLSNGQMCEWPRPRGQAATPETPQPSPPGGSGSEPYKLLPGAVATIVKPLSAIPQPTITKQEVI
In words: protein-binding microarray; COS-7 nuclear extract on double-stranded Agilent 4x180k PBM; binding buffer, salt, pH and temperature not given in the material; high values mean tight binding. The settings on record: chain copies: 2; label: 3' end of strand 1 on the slide; dsDNA, one strand shown. The essentials:
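Using CaPO4, COS-7 cells were transiently transfected with a human HNF4α isoform expression vector, and their nuclear extracts were applied to a custom Agilent SurePrint G3 4x180k double-stranded oligonucleotide array (~60 nt; ~44,000 test sequences in quadruplicate). Bound HNF4α was imaged at 2-µm resolution with an Agilent G2565CA scanner. Agilent software supplied the background-corrected, normalized gProcessedSignal that serves as the binding signal.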
For the sequence “GTCATAATTTGATCCAGTGTGCAAATGTGTGCCTAGGGAGATTAGAGTATCGGTCGA”, the binding signal came out at 2.05 log2 normalized intensity.

On to “AGCTGACCCCAAAACCCCCAAAGGTGAGTAGCCTAGGGAGATTAGAGTATCGGTCGA”, for which the binding signal came out at 4.29 log2 normalized intensity.

As for “AGCTGGACTTTGAACTTCATGTGTGGTGCAGCCTAGGGAGATTAGAGTATCGGTCGA”, the binding signal stood at 6.95 log2 normalized intensity.

Regarding “TTGGACTCTGCCACTGGTTTGCACACACCAGCCTAGGGAGATTAGAGTATCGGTCGA”, the binding signal amounted to 1.94 log2 normalized intensity.

For “TAAGTGTGGGTTTAAGTAAGCCCCCTTCCCGCCTAGGGAGATTAGAGTATCGGTCGA”, the binding signal amounted to 4.85 log2 normalized intensity.

With “GTGTGACCTTTGCCTTCTTGACATCTCTCTGCCTAGGGAGATTAGAGTATCGGTCGA”, the binding signal was 5.21 log2 normalized intensity.

As to “CTCTTTGGTGCAAAGGTCAGGACAAGGCTCGCCTAGGGAGATTAGAGTATCGGTCGA”, the binding signal came out at 4.73 log2 normalized intensity.

“ACCCACCCACACCTCCCCTTTGTTTAACTTGCCTAGGGAGATTAGAGTATCGGTCGA”: the binding signal is 2.79 log2 normalized intensity.

As to “GGGTATGAATTTAACCTTTGCTCTCTGAAAGCCTAGGGAGATTAGAGTATCGGTCGA”, the binding signal came to 6.63 log2 normalized intensity.

As to “AGGTACTAAGAGATTTGAATATGTACATGGGCCTAGGGAGATTAGAGTATCGGTCGA”, the binding signal was found to be 0.942 log2 normalized intensity.

On to “CCGCGGCGGGCCCTCGACCTTTGCCCTCCAGCCTAGGGAGATTAGAGTATCGGTCGA”, for which the binding signal turned out to be 9.76 log2 normalized intensity.

On to “TACCATGGGAGACCTCAGGGGTCATCAGATGCCTAGGGAGATTAGAGTATCGGTCGA”, for which the binding signal was determined as 3.08 log2 normalized intensity.

On to “CAAACGAGACTTTGGACTTTGGACTTGGGAGCCTAGGGAGATTAGAGTATCGGTCGA”, for which the binding signal turned out to be 10.9 log2 normalized intensity.

Take “AACTACAGTTGACCTTTGAACACCACAAGTGCCTAGGGAGATTAGAGTATCGGTCGA”: the binding signal worked out at 8.13 log2 normalized intensity.

As to “AGGCAGTCTGTTGACCTTTGGCCAAGGGCAGCCTAGGGAGATTAGAGTATCGGTCGA”, the binding signal was determined as 8.19 log2 normalized intensity.

For “GCATGACCTCAACTCTCAGTTTGGCTCTTAGCCTAGGGAGATTAGAGTATCGGTCGA”, the binding signal was found to be 0.116 log2 normalized intensity.

As for “AGAAGGAAAAGGCCTGACCTTTGCCCTCTGGCCTAGGGAGATTAGAGTATCGGTCGA”, the binding signal came to 10.4 log2 normalized intensity.

With “CCTCCTGTGGTAATAAGTTGGTGGACGCTGGCCTAGGGAGATTAGAGTATCGGTCGA”, the binding signal turned out to be 1.13 log2 normalized intensity.

“GCATTAACATCAACATGGACTTTGAGTCATGCCTAGGGAGATTAGAGTATCGGTCGA”: the binding signal is 6.9 log2 normalized intensity.

As for “AAGATAATGGGTCCGAAGGTCAGCTGACCAGCCTAGGGAGATTAGAGTATCGGTCGA”, the binding signal was found to be 5.57 log2 normalized intensity.

As to “TACAGAATTCTCATGGAGGACTTTGGCCTTGCCTAGGGAGATTAGAGTATCGGTCGA”, the binding signal was found to be 7.81 log2 normalized intensity.

Consider “TTTGGGGGTTGGTATTACAAAGCAATCTACGCCTAGGGAGATTAGAGTATCGGTCGA”, for which the binding signal was 0.18 log2 normalized intensity.

As for “GGGGCCTAGCTTGTAAAGGGTAATCTGCTTGCCTAGGGAGATTAGAGTATCGGTCGA”, the binding signal was -0.484 log2 normalized intensity.

Take “AACGGTTCAAAGGACAGACTTTGGACCTGGGCCTAGGGAGATTAGAGTATCGGTCGA”: the binding signal turned out to be 7.98 log2 normalized intensity.

In the case of “AAAATATGGACTTTGGAATTAAGAAAAGCTGCCTAGGGAGATTAGAGTATCGGTCGA”, the binding signal came to 5.77 log2 normalized intensity.

Regarding “GCAAAGGTCAGCTCATTCCCTAGGGCTCGGGCCTAGGGAGATTAGAGTATCGGTCGA”, the binding signal was -0.991 log2 normalized intensity.

As for “AAGGCTGTCACACTGGCCTTTGCCCTCGCTGCCTAGGGAGATTAGAGTATCGGTCGA”, the binding signal came out at 5.82 log2 normalized intensity.

For the sequence “ACCTCTGTAATAACTGCAGTGCCACTCGGGGCCTAGGGAGATTAGAGTATCGGTCGA”, the binding signal came out at -0.418 log2 normalized intensity.

With “CTGATTTAGCTATTTGACCTTCGGCCTCAAGCCTAGGGAGATTAGAGTATCGGTCGA”, the binding signal worked out at 8.73 log2 normalized intensity.

As for “GATGTTGGGAGGAGTGGACTTTGATCTCAGGCCTAGGGAGATTAGAGTATCGGTCGA”, the binding signal was found to be 9.38 log2 normalized intensity.

On to “AAGGTTGGTTTTTGGAGACAGGAGTAGTCAGCCTAGGGAGATTAGAGTATCGGTCGA”, for which the binding signal was 0.982 log2 normalized intensity.

“GTGACTTGAAAGGGACTTAGAATCGAATTGGCCTAGGGAGATTAGAGTATCGGTCGA”: the binding signal turned out to be -0.0805 log2 normalized intensity.

Consider “GCCCCTGGCTGGGCCCTGACCTCAAGTGACGCCTAGGGAGATTAGAGTATCGGTCGA”, for which the binding signal came to 2.6 log2 normalized intensity.

Take “TATGACCTTTGCTTTTCAAGATTTTACCTAGCCTAGGGAGATTAGAGTATCGGTCGA”: the binding signal was determined as 2.72 log2 normalized intensity.

In the case of “GGCGGCTAGTGTACAGGTGACCTTTGGAATGCCTAGGGAGATTAGAGTATCGGTCGA”, the binding signal turned out to be 9.41 log2 normalized intensity.

“GCTTGAGCGAGACAGCGGGTGTTTCTGGGAGCCTAGGGAGATTAGAGTATCGGTCGA”: the binding signal was 0.72 log2 normalized intensity.

“TCCTGATCTTTGACCTGGAGCATGACCCTTGCCTAGGGAGATTAGAGTATCGGTCGA”: the binding signal worked out at 5.6 log2 normalized intensity.

Consider “AAACTTCCACTAACTTGAGTGTGCACCCTGGCCTAGGGAGATTAGAGTATCGGTCGA”, for which the binding signal amounted to 1.93 log2 normalized intensity.

In the case of “TTATCTTACATGCCTTATCTGGTTCAAAGGGCCTAGGGAGATTAGAGTATCGGTCGA”, the binding signal amounted to 3.33 log2 normalized intensity.

In the case of “AGCTCGCTCAGCTGGTTGCCCCTTTGACCCGCCTAGGGAGATTAGAGTATCGGTCGA”, the binding signal came to 8.48 log2 normalized intensity.

Consider “GTTGGACTTTGGACCTTTGTGTGTGTGTGTGCCTAGGGAGATTAGAGTATCGGTCGA”, for which the binding signal is 8.31 log2 normalized intensity.

For the sequence “TTCTTTTTTTTTTTTTTTTTTTTTTGAGATGCCTAGGGAGATTAGAGTATCGGTCGA”, the binding signal worked out at 3.08 log2 normalized intensity.

For the sequence “CAGCATCTTCACCGTAAAGCCACCCCTTTCGCCTAGGGAGATTAGAGTATCGGTCGA”, the binding signal was 2.59 log2 normalized intensity.

As for “CAAGAGTGACCTTTGCTCCAGTTCCCAATAGCCTAGGGAGATTAGAGTATCGGTCGA”, the binding signal came out at 6.59 log2 normalized intensity.

Turning to “AGACTGGTTTGCACAGGTTACACAGTATGTGCCTAGGGAGATTAGAGTATCGGTCGA”, the binding signal worked out at -0.754 log2 normalized intensity.

Take “TGCAGTGTCCATGGTGACCATGTGATGTGAGCCTAGGGAGATTAGAGTATCGGTCGA”: the binding signal was found to be 1.26 log2 normalized intensity.

On to “CTTCCAAGGCTGCAAGCAAACCTGCCCTTTGCCTAGGGAGATTAGAGTATCGGTCGA”, for which the binding signal came out at 4.57 log2 normalized intensity.

For the sequence “CTGGCTTTCATTCCACTGACTTGCAACCTTGCCTAGGGAGATTAGAGTATCGGTCGA”, the binding signal came out at 1.09 log2 normalized intensity.

In the case of “ACCCCTGAATAGGTCTTGGAATGTGACGGCGCCTAGGGAGATTAGAGTATCGGTCGA”, the binding signal is 1.5 log2 normalized intensity.

As for “CTCCTTGGAAGTCGCCGTGAGGTTATTTGCGCCTAGGGAGATTAGAGTATCGGTCGA”, the binding signal came out at 0.914 log2 normalized intensity.

With “GGCAGATATGAAAGAGCCATGGACTGCTGAGCCTAGGGAGATTAGAGTATCGGTCGA”, the binding signal amounted to -0.289 log2 normalized intensity.

Turning to “TGCTTCCAAGTTATGCAGACCTTTGCCCTTGCCTAGGGAGATTAGAGTATCGGTCGA”, the binding signal turned out to be 7.7 log2 normalized intensity.

With “GATATTTAACCTTTGATCTGTAAGCTCTCTGCCTAGGGAGATTAGAGTATCGGTCGA”, the binding signal came to 5.39 log2 normalized intensity.

For the sequence “TTTCTGCTCTCAACTAGAGATAAACTTTTGGCCTAGGGAGATTAGAGTATCGGTCGA”, the binding signal is 0.481 log2 normalized intensity.

Take “AGTGTGTAAGTATGCTCACTGACCTCTGCCGCCTAGGGAGATTAGAGTATCGGTCGA”: the binding signal was determined as 3.94 log2 normalized intensity.

In the case of “CTAGTTCATTAAACATGTTTACTCTGGTCCGCCTAGGGAGATTAGAGTATCGGTCGA”, the binding signal worked out at 1.59 log2 normalized intensity.

As to “TTACTGGACTTGATCCATTCTACCCCTGTGGCCTAGGGAGATTAGAGTATCGGTCGA”, the binding signal was 2.82 log2 normalized intensity.

Turning to “GTGGGAGAGCAAGGGTCAAGGGTCATTTGTGCCTAGGGAGATTAGAGTATCGGTCGA”, the binding signal is 7.65 log2 normalized intensity.

For “GCCTGTCACCCAACCTCACCTAACCACATTGCCTAGGGAGATTAGAGTATCGGTCGA”, the binding signal is 1.21 log2 normalized intensity.

For the origin of these results see article PMC10726135, “HNF4α isoforms regulate the circadian balance between carbohydrate and lipid metabolism in the liver”.
